“And” between values parts separate entries of the source, which are not always exact repeats. Equal values may be shown once. Results filed as inconclusive are left out. Some compounds were tested as several samples or in several runs, with calls that do not always agree. Unmarked numbers belong to inactive results. The source made the active and inactive calls. Calls come from the whole dose curve; as a rule, active = well fitted inhibition curve with a large enough effect; inconclusive = small, poorly fitted or top-dose-only effect; inactive = flat fitted curve, though single readings scatter.
% is set by controls: 0 for no effect and ±100 for the full control effect; potency is the fitted concentration of half-maximal effect.

This experiment concerns HaCat. Nature of the experiment: Cytotoxic Profiling of Annotated Libraries Using Quantitative High-Throughput Screening (AID 1296008). Note: nearly all actives have a fitted effect of over 60% in size. The conditions noted are these: Five cell lines viability, CellTiter-Glo ATP luminescence, 48-72 h; max response: stronger effect = lower value. An excerpt: Cell-based phenotypic screening is a commonly used approach to discover biological pathways, novel drug targets, chemical probes and high-quality hit-to-lead molecules. Many hits identified from high-throughput screening campaign are ruled out through a series of follow-up potency, selectivity/specificity, and cytotoxicity assays. Prioritization of molecules with little or no cytotoxicity for a more in-depth downstream evaluation influence the future direction of projects, so cytotoxicity profiling of the screening libraries at early stage is essential for increasing the likelihood of candidate success. […] For the annotated library, we also examined the primary targets and mechanistic pathways regularly associated with cell death. To our knowledge, this is the first study to use high-throughput screening to profile large libraries for cytotoxicity assessment in both normal and cancer cell lines. In summary, the results generated here constitutes a valuable resource for the scientific community and provides insight on identifying cytotoxic compounds with particular mechanisms of action, and prioritizing compounds with suitable cytotoxicity profile for further evaluation.
A pintool (Kalypsys) was used to transfer 23 nL of compound solution to the 1536-well assay plates. After 48 or 72 hr incubation at 37 degree Celsius, 5% CO2 and 95% humidity, 2.5 uL of CellTiter-Glo (Promega) was dispensed into each well using a dispenser (Aspect Automation, St. Paul, MN) with solenoid valves (Lee Valves, Westbrook CT). Plates were left at room temperature for 10 min before imaging the ATP-coupled luminescence using a ViewLux microplate imager (PerkinElmer, Waltham, MA).
(ATP-based viability assays read luminescence as a measure of living cells.)
In the case of `CCCc1nn(C)c2c(=O)[nH]c(-c3cc(S(=O)(=O)N4CCN(C)CC4)ccc3OCC)nc12`, the max response was -6.49% and -10.8%. Take `CCCS(=O)(=O)Nc1ccc(F)c(C(=O)c2c[nH]c3ncc(Cl)cc23)c1F`: the max response is -1.82%. As for `Cn1cnc2c(F)c(Nc3ccc(Br)cc3Cl)c(C(=O)NOCCO)cc21`, the Potency was 1.48 µM (active). For `Cc1cc(SCc2sc(-c3ccc(C(F)(F)F)cc3)nc2C)ccc1OCC(=O)O`, the max response is -0.39% and 1.93%.

In the case of `COc1cc2nccc(Oc3ccc(NC(=O)NC4CC4)c(Cl)c3)c2cc1C(N)=O`, the max response was -5.23% and -15.3%. On to `CCCC(CCC)C(=O)O`, for which the molecule was classed as inactive and the max response was 2.57%. The like results for `O=C1CCCC2=C1C(c1[nH]ncc1Cl)N=C(Nc1nc3ccccc3o1)N2` (stereo not given) were, in that order, “inactive” and -0.0608%. With `O=C(O)COCCN1CCN(C(c2ccccc2)c2ccc(Cl)cc2)CC1` (stereo not given), the max response was -5.21% and -2.14%. In the case of `Clc1ccc(Nc2nnc(Cc3ccncc3)c3ccccc23)cc1`, the molecule was classed as inactive and the max response is -5.86%.

Turning to `CC(=O)NC(C)c1ccc(Oc2ccc(OC(C)C)cc2)cc1` (stereo not given), the max response is -3.76%. On to `Cc1csc(NC(=O)c2sc3nc4c(c(C(F)(F)F)c3c2N)CCC4)n1`, for which the molecule was classed as inactive and the max response was -0.44%.

As to `c1ccc([C@H]2CN3CCSC3=N2)cc1`, the max response was 1.22% and the molecule was called inactive.

As to `O=C(Nc1nc2ccccc2n1CCN1CCOCC1)c1cccc([N+](=O)[O-])c1`, the result was inactive.

On to `O=c1[nH]c(-c2ccc(C(F)(F)F)cc2)nc2c1CSCC2`, for which the max response was -17.6% and -9.05%. As for `CC(=O)Oc1ccccc1C(=O)O`, the outcome was inactive.

Take `CC[C@@H](C)[C@H](NC(=O)[C@H](CC1CCCCC1)NC(=O)c1ccno1)C(=O)N1CCC2(CCc3ccccc32)CC1`: the call was inactive.

As for `c1ccc(-c2nn3c(c2-c2ccnc4cc(OCCN5CCOCC5)ccc24)CCC3)nc1`, the max response was -14.5%. Take `COc1ccc(-c2oc3cc(OC)ccc3c2C(=O)c2ccc(C#N)cc2)cc1`: the result was inactive.

Consider `CCOC(=O)N1CCC(=C2c3ccc(Cl)cc3CCc3cccnc32)CC1`, for which the max response is -16.9% and -8.21%. With `CCCn1c(=O)c2[nH]c(C34CC5CC3C[C@@H](C5)C4)nc2n(CCC)c1=O`, the max response is 4.8%. Take `Cc1c(C)c2c(c(C)c1O)CCC(C)(COc1ccc(CC3SC(=O)NC3=O)cc1)O2` (stereo not given): the molecule was called inactive.

As to `Clc1cccc(Cl)c1NC1=NCCN1`, the molecule was classed as inactive. For `Cc1ccnc(NS(=O)(=O)c2ccc(NC(=O)Nc3ccc(S(=O)(=O)Nc4nccc(C)n4)cc3)cc2)n1`, the Potency is 1.48 µM (active) and the max response is -9.99%.

As for `COc1cc(Nc2ncc3c(n2)-c2ccc(Cl)cc2C(c2c(F)cccc2OC)=NC3)ccc1C(=O)O`, the Potency was 16.4 µM (active) and 833 nM (active). Consider `C[C@@H]1CN(Cc2ccc(F)cc2)[C@@H](C)CN1C(=O)c1cc2c(C(=O)C(=O)N(C)C)cn(C)c2cc1Cl`, for which the max response was -4.64% and the molecule was called inactive.

On to `CCOc1cc(C=C2C(=O)N(c3ccccc3)N=C2C)cc(Cl)c1OCC(=O)OC`, for which the result was inactive. Same read-out and setting: as for `NC(=O)c1ccc(I)c([N+](=O)[O-])c1`, the entry is “inactive”. As for `O=C(Nc1cccnc1)N1CCC(Cc2cccc(Oc3ccc(C(F)(F)F)cn3)c2)CC1`, the max response is -12.8%. For `CC(C[N+](C)(C)C)OC(N)=O` (stereo not given), the result was inactive.

For `Nc1ncnc2nc(-c3ccc(N4CCOCC4)nc3)cc(-c3cccc(Br)c3)c12`, the max response is 3.01%.

For `Cc1cccc(-c2[nH]c(C(C)(C)C)nc2-c2ccc3nccnc3c2)n1`, the molecule was called inactive. For `O=C(C=Cc1ccc(/C=C/C(=O)Nc2ccc(C3=NCCN3)cc2)cc1)Nc1ccc(C2=NCCN2)cc1`, the max response is -9.67%.

Take `COc1cc2c(cc1OC)CN(CCc1ccc(NC(=O)c3cccc4c(=O)c5cccc(OC)c5[nH]c34)cc1)CC2`: the molecule was classed as inactive.

For the origin of these results see PubChem BioAssay (NCATS).
